# From PubChem BioAssay (NCI)
# Compounds without any hit were thinned out: in the full panel of roughly 79,000, 15% have a hit. Values without a mark were called inactive. Calls of active or inactive are those of the source. Rule as the data show it: active = growth inhibition above about 70%; inactive = the rest.
# Assays:
# [1] = NCI Yeast Anticancer Drug Screen. Data for the rad50 strain (AID 155);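 also: 0% = growth of vehicle-only cultures of the same strain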; conditions: S. cerevisiae rad50 strain growth inhibition; at 50.0 µM; stronger effect = higher value
# How it was run: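 Cells are treated with compound, grown, and their growth is then scored against vehicle-only cultures of the same repair-deficient yeast strain.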
# [2] = NCI Yeast Anticancer Drug Screen. Data for the mec2-1 strain (AID 157); conditions: S. cerevisiae mec2-1 strain, at 50.0 µM, stronger effect = higher value
# How it was run: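 Yeast mec2-1 mutant treated with compound. Readout: growth inhibition vs vehicle controls.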
# [3] = NCI Yeast Anticancer Drug Screen. Data for the sgs1 mgt1 strain (AID 161);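 also: 0% = growth of cultures given vehicle only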; conditions: S. cerevisiae sgs1 mgt1 strain, at 50.0 µM, stronger effect = higher value
# How it was run: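 Test agents were incubated with a DNA-repair-mutant yeast strain. Growth was then read and compared against vehicle-treated controls.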
# [4] = NCI Yeast Anticancer Drug Screen. Data for the cln2 rad14 strain (AID 165);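 also: 0% = growth equal to vehicle treated cultures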; conditions: S. cerevisiae cln2 rad14 strain, at 50.0 µM, stronger effect = higher value
# How it was run: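 cln2 rad14 yeast strain; compound exposure; growth inhibition read vs vehicle controls.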
# [5] = NCI Yeast Anticancer Drug Screen. Data for the bub3 strain (AID 167); conditions: S. cerevisiae bub3 mutant strain, at 50.0 µM, stronger effect = higher value
# How it was run: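 Part of a panel of yeast mutants defective in DNA damage repair or cell cycle regulation. Each strain is grown with compound, and inhibition is calculated relative to solvent-treated cultures.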
# [6] = NCI Yeast Anticancer Drug Screen. Data for the mlh1 rad18 strain (AID 175); conditions: S. cerevisiae mlh1 rad18 strain growth inhibition; at 50.0 µM; stronger effect = higher value
# How it was run: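 Yeast w/ defined DNA-repair lesions; compound exposure; growth vs vehicle controls → % inhibition.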
SMILES,growth inhibition [1] [%],growth inhibition [2] [%],growth inhibition [3],growth inhibition [4] [%],growth inhibition [5] [%],growth inhibition [6] [%]
Cc1cc(Br)cc(Cl)c1O,-22.1,-7.9,6.55%,-11.2,-30.2,-12.4
CC1(C)C2CCC(C2)C1/C=C1/SC(=S)NC1=O (configuration not stated),-6.2,-1.55,1.55%,49,17.8,2.85
CCCC(P(c1ccccc1)c1ccccc1)P(=O)(c1ccccc1)c1ccccc1 (configuration not stated),62.7,39.2,39.1%,24.9,59.4,29.1
O=C(N/N=C\c1cc(=O)[nH]c(=O)[nH]1)c1ccccc1,-18.1,-2.95,-11.5%,-6.75,-14.2,2.9
COC(=O)[C@H](Cc1ccc(OC(C)(C)C)cc1)N[C@H](C)C(=O)N[C@@H](Cc1ccccc1)C(=O)OCc1ccccc1,35.5,35.1,50.1%,67,62.4,57
CCOC(=O)/C(Cc1nc2ccccc2[nH]c1=O)=N\O,-0.5,9.95,5.65%,50.4,-4.45,7.7
C(#Cc1c2ccccc2c(C#Cc2ccccc2)c2c(-c3ccccc3)cccc12)c1ccccc1,-11.1,13.1,-3.5%,4.05,45.6,24.5
CC(=O)OCC1OC(OC(C)=O)C(N(C)C(C)=O)C(OC(C)=O)C1OC(C)=O (configuration not stated),32.8,18.6,26.8%,20.6,-0.55,35.6
C[n+]1cccc(/C=C/C(=O)Nc2ccccc2)c1,5.8,7,-24.1%,5.95,12.1,19.4
COc1ccccc1N=Nc1c(C)nc(N)nc1-c1ccccc1,23.1,10.4,25.9%,7.9,4.6,23.6
Cc1c(-c2ccccc2)n[nH]c1-c1[nH]nc(-c2ccccc2)c1C,-9.7,-16.9,-24.2%,-15,-41.1,-19.1
COc1ccc(OC)c(/C=C/C(=O)NC(CO)CSCSC)c1 (configuration not stated),-0.35,4.75,-3.9%,-10.8,21.5,-24.4
Cc1ccc(C(=O)O)c(=O)[nH]1,3.65,-26.1,5.3%,2.05,7.3,-2
COc1cc(/C=N/N=C(\N)NO)cc(OC)c1OC,-6.5,3.85,2.4%,6.35,1,4.55
OCc1c(CO)c(-c2ccc(Cl)cc2)n2c1CCC2,29.4,-15,8.4%,29.2,-6.35,34.5
COc1cc2c(cc1OC)C(CS(C)=O)Cc1cc(OC)c(OC)cc1N(C)CCC2 (configuration not stated),10.5,19.4,14.2%,10.6,-1.55,29.9
NC(=S)NCCN1CCOCC1,-8.85,-5.95,-1.9%,-15.7,2.25,10
c1ccc(CN2CCCNCC2)cc1,9.55,-1.4,-0.25%,-11.8,4.7,-0.05
CCOC(=O)c1nc2ccc(OC)cc2c2c1Cc1ccccc1-2,-8.55,-20.9,-22.1%,8.3,0.55,-24.4
CC(NC(=O)CNC(=O)CN)C(N)=O (configuration not stated),-23.9,-0.65,-17.1%,5.9,8.25,-17.2
c1ccc(NCNC2Nc3ccccc3N2)cc1,-25.9,-13.2,12.3%,-3.35,-20.6,11.6

SMILES,growth inhibition [1] [%],growth inhibition [2] [%],growth inhibition [3],growth inhibition [4] [%],growth inhibition [5] [%],growth inhibition [6] [%]
CCn1c(S)c(N=NC(=S)c2ccc3ccccc3n2)c2ccccc21,46,18.9,27.8%,23.4,17.4,11.5
CCN(CCC#N)c1cccc(C)c1,-12.2,1.6,-5.75%,9.8,-16.8,-7.55
NC(=O)N(CCO)/N=C/c1ccc([N+](=O)[O-])o1,42.3,15.7,54.8%,17.9,33.6,59.9
COc1cc(Nc2nc3ccccc3nc2C(=O)O)cc(OC)c1OC,-26.2,-9.45,-16.1%,2.5,16.9,-45.4
COC(=O)c1ccc(C[P+](c2ccccc2)(c2ccccc2)c2ccccc2)cc1,15.5,7.75,44.3%,40.2,0.95,43.1
CC(C)(C)[Si](C)(C)Oc1cc(CO)cc2c1cc(=N)o[n+]2[O-],-27.6,-12.9,-23.2%,-30.9,-1.15,-31.2
O=C(N=Nc1c(O)[nH]c2ccccc12)C(=O)N=Nc1c(O)[nH]c2ccccc12,-4.95,8.35,9.5%,-1.1,7.15,26.6
S=C(NCc1cccc2ccccc12)Nc1ccccc1,-9.3,7.8,39%,-27.5,8.8,20.9
O=c1[nH]c2cc3ccccc3cc2c2ccccc12,21.9,9.6,0.8%,-15.7,-1.7,14.2
O=C(O)C1C(C(=O)O)C2C3C4C1C1C2C3C41 (configuration not stated),2.9,3.15,-4.2%,-21.9,13.3,-0.15
Cc1cccc(C)c1NC(=S)NC1CC(C)CC(C)(C)C1 (configuration not stated),41.2,50.5,76.7% (active),57.9,63,50.3
O=C(Oc1ccccc1)Oc1c(Cl)cc([N+](=O)[O-])cc1[N+](=O)[O-],25,1.4,5.25%,10.9,0.45,15.5
Cc1cccc(C)c1NC(=O)C1=NC(=S)NC(c2ccccc2)C1c1nc2ccccc2s1 (configuration not stated),-5.7,-19,-15.4%,10.2,-0.85,-1.1
Oc1ccccc1CN=Cc1ccccc1,7.45,4.1,-4.25%,-0.5,-27.2,4.85
C[Si](C)(C)O/C=C1\CCCCC1=O,5.65,8.4,2.5%,14.8,2.8,-23.6
Cc1ccc2nc(-c3ccc(N)cc3)sc2c1S(=O)(=O)O,3.3,2.15,6.8%,2.45,2.3,5.65
CCCC(=O)Oc1ccc(Br)cc1,6.6,-22.4,-5.25%,12.8,-17.9,20.9
Nc1nc(CCC(=O)Nc2cccc(C(F)(F)F)c2)cc(-c2ccc3ccccc3c2)n1,-8.3,-23.5,-77.7%,-10.2,-5.5,-31.6
CC(O)(C1CC1)C(C(=O)O)c1ccccc1 (configuration not stated),-15.4,-6.85,1.9%,-26.7,1.55,10.6
CCNC(=O)C1C2C=CC(C2)C1C(=O)NCC (configuration not stated),2.9,-9.6,-9.15%,-46,-5.3,0.05
CCCc1cc(C(=O)N/N=C/c2ccc([N+](=O)[O-])cc2)c2ccccc2n1,-28.3,-3.2,0.1%,-40.5,9.5,-2.8
